Laboratory results from the supplement of paper PMC9177965.
“And” between values parts separate entries of the source, which are not always exact repeats. Identical values can stand only once.

Experiments:
[1] = tested on: HT29 RNF43 G659fs (RNF43 659mut, CRISPR-edited); test: cell viability activity relative to DMSO (negative = inhibition); higher = more viable cells (less growth inhibition); conditions: 5 µM; 96 h
Description: (§1)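 Broad Repurposing Library primary screen at a single dose of 5 uM. HT29 sg-Ctrl and HT29 RNF43 G659fs CRISPR-edited isogenic cells were seeded at 2500 cells/well in 384-well plates in duplicate and treated for 96 h. Viability was read by CellTiter-Glo and reported as % activity relative to DMSO, with MG132 as the positive control (negative = growth inhibition).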

[2] = tested on: HT29 sg-Ctrl (RNF43 wildtype); test: as above; conditions: 5 µM; 96 h
Description: as §1

Compound | cell viability activity [1] | cell viability activity [2]
C1=N/C2=N/c3ccc(OCCN4CCCC4)c(c3)COC/C=C/COCc3cccc(c3)C(=C1)N2 | -41.5% | -31.8%
Cc1[nH]c2ccccc2c1CCNCc1ccc(/C=C/C(=O)NO)cc1 | -99.3% | -96.1%
CN(C)C/C=C/C(=O)Nc1ccc(C(=O)Nc2cccc(Nc3ncc(Cl)c(-c4c[nH]c5ccccc45)n3)c2)cc1 | -87.2% | -86.4%
Cn1cc(CNCC2CCN(c3ncc(C(=O)NO)cn3)CC2)c2ccccc21 | -95.9% | -92.8%
COc1cc(-c2ncn(/C=C/C(=O)OC(C)C)n2)cc(C(F)(F)F)c1 | -69.7% | -76.9%
C=CC(=O)Nc1cccc(Sc2nc(Nc3ccc(N4CCN(C)CC4)cc3)ncc2Cl)c1 | -59.9% | -42.7%
Nc1ncccc1-c1nc2ccc(-c3ccccc3)nc2n1-c1ccc(C2(N)CCC2)cc1 | -70.4% | -49.1%
CC(C)(C)c1ccc(S(=O)(=O)/C=C/C#N)cc1 | -80.4% | -95.4%
Oc1c(Cl)cc(Cl)c(Cl)c1Cc1c(O)c(Cl)cc(Cl)c1Cl | -49% | -40.9%
O=c1[nH]cc(F)c(=O)[nH]1 | -32.3% | -14.8%
C=CCn1c(=O)c2cnc(Nc3ccc(N4CCN(C)CC4)cc3)nc2n1-c1cccc(C(C)(C)O)n1 | -74.4% | -81%
O=c1[nH]c(=O)n([C@H]2C[C@H](O)[C@@H](CO)O2)cc1F | -58.1% and -58.2% | -54.2% and -63.2%
Cc1cc(NC(=O)NCCN2CCC(O)(Cc3ccccc3)CC2)c2ccccc2n1 | -36.2% | -24.3%
CN(C)CCCC(=O)Nc1ccc(C(=O)Nc2cccc(Nc3ncc(Cl)c(-c4c[nH]c5ccccc45)n3)c2)cc1 | -70.8% | -78.1%
CC[C@@H](C)Nc1cc(C(=O)N[C@H]2C[C@H]3CC[C@@H](C2)N3c2ccc(C(=O)C3CC3)cn2)c(C)cc1C(N)=O | -85.8% | -84.4%
CN1c2ccccc2C(=O)N2CCc3c([nH]c4ccccc34)[C@@H]21 | -24.8% | -3.62%
CCOc1cc(C(=O)N2CCC(N3CCN(C)CC3)CC2)ccc1Nc1ncc2c(n1)N(C1CCCC1)c1ccccc1C(=O)N2C | -64.4% | -65.5%
C[C@@H](Oc1cc(-n2cnc3ccc(CN4CCN(C)CC4)cc32)sc1C(N)=O)c1ccccc1C(F)(F)F | -89.5% | -76.1%

Compound | cell viability activity [1] | cell viability activity [2]
CN1CC[C@@H](c2c(O)cc(O)c3c(=O)cc(-c4ccccc4Cl)oc23)[C@@H]1CO | -90.1% | -82.7%
CCc1cccc(CC)c1NC(=O)N1Cc2[nH]nc(NC(=O)c3ccc(N4CCN(C)CC4)cc3)c2C1 | -46.8% | -21.2%
CC(C)[C@](O)(c1ccc2cc(OC(F)F)c(OC(F)F)cc2c1)c1c[nH]nn1 | -54.8% | 9.17%
CC(C)(O)C(=O)N1CCN(c2ccc(C(F)(F)F)c(C3=C(c4c[nH]c5ccccc45)C(=O)NC3=O)c2)CC1 | -43.1% | -32.7%
Nc1nc(=O)n([C@H]2C[C@H](O)[C@@H](CO)O2)cc1F | -64.2% | -71%
C=C1CC[C@@H]2[C@](C)(CO)[C@H](O)CC[C@@]2(C)[C@@H]1C/C=C1/C(=O)OC[C@H]1O | -27.5% | -0.518%
OCCN1CCN(CCCN2c3ccccc3Sc3ccc(Cl)cc32)CC1 | -53.2% | -90.5%
CO[C@H]1/C=C\C=C(/C)C(=O)NC2=CC(=O)C(NCCN(C)C)=C(C[C@@H](C)C[C@H](OC)[C@H](O)[C@@H](C)/C=C(\C)[C@@H]1OC(N)=O)C2=O | -93.9% and -91.4% | -92.1% and -90.4%
O=C(O)C[C@H](O)C[C@H](O)/C=C/c1c(C2CC2)nc2ccccc2c1-c1ccc(F)cc1 | -25.1% | -8.8%
CCCC1(CCC)CCC2(CCN(CCCN(CC)CC)C2)CC1 | -96.4% | -95.6%
CCCCCCCCN=c1ccn(CCCCCCCCCCn2ccc(=NCCCCCCCC)cc2)cc1 | -94.6% | -92.1%
O=C(c1ccc(F)c(F)c1Nc1ccc(I)cc1F)N1CC(O)([C@@H]2CCCCN2)C1 | -86.8% | -88.9%
C[C@H](Nc1ncnc2nc[nH]c12)c1cc2cccc(Cl)c2c(=O)n1-c1ccccc1 | -24.4% | -24.3%
CNC(=O)c1ccccc1Nc1nc(Nc2ccc(N3CCOCC3)cc2OC)ncc1Cl | -73.1% | -70.3%
CC(C)c1cc(CNc2nc(Nc3cc(C4CC4)[nH]n3)cc(N3CCN(C)CC3)n2)on1 | -86.1% | -84.3%
CNC(=O)c1ccccc1Nc1nc(Nc2ccc3c(c2OC)CCC[C@H](N2CCN(CCO)CC2)C3)ncc1Cl | -89.4% | -85.5%
CC(=O)c1c(C)c2cnc(Nc3ccc(N4CCNCC4)cn3)nc2n(C2CCCC2)c1=O | -37.2% | -48.4%
